The text below walks through data of ChEMBL document CHEMBL2218924, “A broad activity screen in support of a chemogenomic map for kinase signalling research and drug discovery” (Biochem J, 2013).

Assay [1] addresses T1, Serine/threonine-protein kinase BRSK1 (Homo sapiens) (UniProt Q8TDC3).
T1 sequence (whole entry): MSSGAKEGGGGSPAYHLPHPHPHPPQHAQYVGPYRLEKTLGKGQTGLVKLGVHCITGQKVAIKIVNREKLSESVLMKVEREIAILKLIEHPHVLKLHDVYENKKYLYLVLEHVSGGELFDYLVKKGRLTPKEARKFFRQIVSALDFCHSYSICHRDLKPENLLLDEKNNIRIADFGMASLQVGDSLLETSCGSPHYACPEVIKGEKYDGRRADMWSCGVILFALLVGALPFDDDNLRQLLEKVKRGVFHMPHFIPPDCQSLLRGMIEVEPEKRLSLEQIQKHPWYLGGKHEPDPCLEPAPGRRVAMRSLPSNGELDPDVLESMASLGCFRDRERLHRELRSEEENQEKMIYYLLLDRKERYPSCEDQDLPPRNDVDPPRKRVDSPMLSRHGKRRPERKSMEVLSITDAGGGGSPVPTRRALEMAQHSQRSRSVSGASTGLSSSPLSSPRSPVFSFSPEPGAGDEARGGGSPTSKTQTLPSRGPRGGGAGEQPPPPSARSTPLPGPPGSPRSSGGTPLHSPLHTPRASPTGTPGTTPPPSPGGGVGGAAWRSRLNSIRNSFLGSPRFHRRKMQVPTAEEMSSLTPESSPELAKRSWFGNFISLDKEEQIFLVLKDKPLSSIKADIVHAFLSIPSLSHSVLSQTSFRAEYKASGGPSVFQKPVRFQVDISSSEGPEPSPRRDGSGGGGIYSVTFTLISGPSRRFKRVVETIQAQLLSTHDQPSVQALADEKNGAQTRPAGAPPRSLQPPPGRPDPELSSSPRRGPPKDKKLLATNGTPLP
Particulars: at 1 µM.

Assay [2] addresses T1, Serine/threonine-protein kinase BRSK1 (Homo sapiens). The note with it: at 10 µM.
For assay [3], the target named is T2, Serine/threonine-protein kinase BRSK2 (Homo sapiens) (UniProt Q8IWQ3).
T2 sequence (whole entry): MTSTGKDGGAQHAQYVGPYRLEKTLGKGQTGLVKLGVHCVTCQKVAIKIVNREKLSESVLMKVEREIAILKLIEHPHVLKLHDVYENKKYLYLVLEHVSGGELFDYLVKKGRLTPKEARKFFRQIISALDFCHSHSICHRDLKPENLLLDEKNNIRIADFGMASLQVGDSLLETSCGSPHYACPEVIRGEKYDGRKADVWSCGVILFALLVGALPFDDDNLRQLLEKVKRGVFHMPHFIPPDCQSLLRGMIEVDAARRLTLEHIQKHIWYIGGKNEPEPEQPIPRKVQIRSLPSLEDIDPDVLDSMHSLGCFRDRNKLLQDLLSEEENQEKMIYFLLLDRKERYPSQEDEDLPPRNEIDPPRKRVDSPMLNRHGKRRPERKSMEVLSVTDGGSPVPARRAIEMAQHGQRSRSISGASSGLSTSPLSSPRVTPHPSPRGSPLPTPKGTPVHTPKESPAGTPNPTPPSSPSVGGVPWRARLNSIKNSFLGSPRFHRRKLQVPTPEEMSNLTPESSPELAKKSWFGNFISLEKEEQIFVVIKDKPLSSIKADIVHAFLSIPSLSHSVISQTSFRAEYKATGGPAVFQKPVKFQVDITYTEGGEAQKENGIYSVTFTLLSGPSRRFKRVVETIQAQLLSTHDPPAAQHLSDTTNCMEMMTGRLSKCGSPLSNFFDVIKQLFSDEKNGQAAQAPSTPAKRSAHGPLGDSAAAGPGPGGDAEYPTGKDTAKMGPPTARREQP
The note with it: at 1 µM.

For assay [4], the target named is T2, Serine/threonine-protein kinase BRSK2 (Homo sapiens). Particulars: at 10 µM.
Assay [5] has as its target T3, Cyclin-dependent kinase 1/cyclin B1 (Homo sapiens) (UniProt P06493+P14635). The note with it: at 1 µM.
Assay [6] concerns the target T3, Cyclin-dependent kinase 1/cyclin B1 (Homo sapiens). Particulars: at 10 µM.
Assay [7] has as its target T4, Cyclin-dependent kinase 2/cyclin A (Homo sapiens) (UniProt P24941+P20248+P78396). Particulars: at 1 µM.
Assay [8] deals with T4, Cyclin-dependent kinase 2/cyclin A (Homo sapiens). The note with it: at 10 µM.
Assay [9] concerns the target T5, Cyclin-dependent kinase 2/cyclin E (Homo sapiens) (UniProt P24864+P24941+O96020). Particulars: at 10 µM.
Assay [10] deals with T6, CDK3/cyclin E (Homo sapiens) (UniProt P24864+O96020+Q00526). The note with it: at 1 µM.
The target in assay [11] is T6, CDK3/cyclin E (Homo sapiens). Particulars: at 10 µM.
Assay [12] deals with T7, Cyclin-dependent kinase 5/CDK5 activator 1 (Homo sapiens) (UniProt Q00535+Q15078). Particulars: at 1 µM.
Assay [13] deals with T7, Cyclin-dependent kinase 5/CDK5 activator 1 (Homo sapiens). The note with it: at 10 µM.
Assay [14] has the same target. The note with it: at 1 µM. The source holds these as a separate data set.
For assay [15] the target is unchanged. The note with it: at 10 µM. The source holds these as a separate data set.
The target of assay [16] is T8, CDK6/cyclin D3 (Homo sapiens) (UniProt P30281+Q00534). Particulars: at 1 µM.
In assay [17] the target is T8, CDK6/cyclin D3 (Homo sapiens). The note with it: at 10 µM.
The target in assay [18] is T9, Cyclin-dependent kinase 7/ cyclin H (Homo sapiens) (UniProt P51946+P50613). The note with it: at 1 µM.
Assay [19] deals with T9, Cyclin-dependent kinase 7/ cyclin H (Homo sapiens). Particulars: at 10 µM.
Assay [20] concerns the target T5, Cyclin-dependent kinase 2/cyclin E (Homo sapiens). The note with it: at 1 µM.

T3 sequence (P06493 whole entry, looked up): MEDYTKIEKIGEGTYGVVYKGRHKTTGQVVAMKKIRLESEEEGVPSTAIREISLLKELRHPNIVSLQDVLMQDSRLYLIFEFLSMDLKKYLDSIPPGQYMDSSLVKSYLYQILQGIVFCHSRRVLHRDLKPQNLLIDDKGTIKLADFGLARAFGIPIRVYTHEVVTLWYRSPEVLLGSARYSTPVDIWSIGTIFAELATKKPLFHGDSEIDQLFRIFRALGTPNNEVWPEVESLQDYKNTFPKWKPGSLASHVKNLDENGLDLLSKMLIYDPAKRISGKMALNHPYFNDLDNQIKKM
T3 sequence (P14635 whole entry, looked up): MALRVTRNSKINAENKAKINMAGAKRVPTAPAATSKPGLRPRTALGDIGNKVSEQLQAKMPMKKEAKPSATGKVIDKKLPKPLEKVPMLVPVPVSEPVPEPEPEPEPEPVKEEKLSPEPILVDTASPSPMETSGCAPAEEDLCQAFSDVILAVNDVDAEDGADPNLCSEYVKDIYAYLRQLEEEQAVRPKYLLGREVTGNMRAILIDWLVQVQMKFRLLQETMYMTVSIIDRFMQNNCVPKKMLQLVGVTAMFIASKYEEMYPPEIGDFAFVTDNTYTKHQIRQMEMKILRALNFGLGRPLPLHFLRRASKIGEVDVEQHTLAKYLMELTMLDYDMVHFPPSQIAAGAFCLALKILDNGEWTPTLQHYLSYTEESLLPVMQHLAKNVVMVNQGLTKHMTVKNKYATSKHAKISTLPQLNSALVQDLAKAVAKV
T6 sequence (O96020 whole entry, looked up): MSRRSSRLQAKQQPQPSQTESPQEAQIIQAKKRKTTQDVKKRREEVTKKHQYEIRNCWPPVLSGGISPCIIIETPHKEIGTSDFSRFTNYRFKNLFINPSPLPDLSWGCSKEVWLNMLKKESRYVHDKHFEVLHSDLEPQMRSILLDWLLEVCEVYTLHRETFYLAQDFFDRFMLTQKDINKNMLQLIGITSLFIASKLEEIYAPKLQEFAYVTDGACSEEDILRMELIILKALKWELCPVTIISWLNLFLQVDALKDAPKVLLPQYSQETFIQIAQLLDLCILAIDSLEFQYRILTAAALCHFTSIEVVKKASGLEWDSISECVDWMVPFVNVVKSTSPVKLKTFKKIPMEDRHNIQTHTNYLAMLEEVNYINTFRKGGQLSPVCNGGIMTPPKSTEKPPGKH
T6 sequence (P24864 whole entry, looked up): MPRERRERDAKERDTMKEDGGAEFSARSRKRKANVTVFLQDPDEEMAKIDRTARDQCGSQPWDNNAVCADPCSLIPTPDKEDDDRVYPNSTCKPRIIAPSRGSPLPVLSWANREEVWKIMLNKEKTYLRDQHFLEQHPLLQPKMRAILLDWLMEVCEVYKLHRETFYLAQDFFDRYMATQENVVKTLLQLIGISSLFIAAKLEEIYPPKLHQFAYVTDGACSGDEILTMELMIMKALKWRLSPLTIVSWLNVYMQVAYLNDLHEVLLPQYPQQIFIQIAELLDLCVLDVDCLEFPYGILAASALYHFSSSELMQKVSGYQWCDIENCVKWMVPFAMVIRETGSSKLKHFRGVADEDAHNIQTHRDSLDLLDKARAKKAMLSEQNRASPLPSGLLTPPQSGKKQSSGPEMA
T6 sequence (Q00526 whole entry, looked up): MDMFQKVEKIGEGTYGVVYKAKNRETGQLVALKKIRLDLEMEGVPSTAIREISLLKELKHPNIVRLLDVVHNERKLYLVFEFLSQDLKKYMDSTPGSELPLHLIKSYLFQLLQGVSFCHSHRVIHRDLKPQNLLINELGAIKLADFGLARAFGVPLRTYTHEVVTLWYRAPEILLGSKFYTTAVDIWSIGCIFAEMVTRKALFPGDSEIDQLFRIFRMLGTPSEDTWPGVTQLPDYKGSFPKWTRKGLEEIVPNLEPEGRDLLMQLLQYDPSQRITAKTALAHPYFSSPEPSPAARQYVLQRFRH

As for `CC#CC(=O)Nc1cc2c(Nc3ccc(F)c(Cl)c3)ncnc2cn1`, the residual activity in assay [1] was determined as 87%; in [2] it was 81%; in [3] it was 94%; in assay [4], 100%; in assay [5] it was 107%; in [6], 94%. The residual activity in assay [7] came to 126%; in [8], 85%; in assay [9] it was 94%; in [10], 97%; in [11], 86%; in assay [12], 90%. Moreover, the residual activity came out at 89% in assay [13]; 82% in assay [14]; 103% in [15]; 96% in [16]; 86% in assay [17]; 82% in assay [18]. In addition, the residual activity in [19] is 108%.
`COc1ccc(S(=O)(=O)N(CCO)c2ccccc2CN(C)C/C=C/c2ccc(Cl)cc2)cc1`: the residual activity in [1] was found to be 81%; in assay [2], 63%; in assay [3] it was 114%; in assay [4] it was 88%; in assay [5] it was 117%; in [6], 90%. In addition, the residual activity in assay [7] worked out at 76%; in [8], 64%; in assay [20] it was 106%; in assay [9], 95%; in assay [10], 92%; in assay [11], 80%. For the same compound, the residual activity in [12] turned out to be 91%; in [13], 84%; in [14], 90%; in [15] it was 97%; in [16], 97%; in [17] it was 86%. Besides, the residual activity came to 102% in assay [18] and 88% in assay [19].
For `CC(C)n1cnc2/c(=N/c3cccc(Cl)c3)nc(NCCO)[nH]c21`, the residual activity in assay [1] came to 89%; in [2], 89%; in [3] it was 118%; in assay [4], 104%; in assay [5] it was 58%; in assay [6], 13%. Further, the residual activity is 24% in assay [7]; 5% in assay [8]; 25% in [20]; 2% in assay [9]; 44% in [10]; 8% in [11]. Besides, the residual activity in assay [12] came out at 3%; in assay [13] it was 0%; in assay [14], 8%; in assay [15], 1%; in assay [16] it was 92%; in assay [17], 58%. Further, the residual activity in assay [18] came out at 45%; in [19], 7%.
`CC(=O)c1ccc(N2CCOCC2)cc1O`: the residual activity turned out to be 93% in assay [1]; 95% in [2]; 110% in assay [3]; 104% in assay [5]; 100% in assay [6]; 103% in [7]. Moreover, the residual activity in [8] came to 88%; in assay [20], 104%; in [9], 100%; in [10], 106%; in assay [11], 83%; in assay [12], 86%. Further, the residual activity turned out to be 74% in [13]; 95% in [14]; 84% in assay [15]; 99% in assay [16]; 89% in [17]; 91% in assay [18]. In addition, in assay [19], the residual activity worked out at 97%.
As to `c1ccc2c(-c3ccncc3)c[nH]c2c1`, the residual activity in assay [1] was 52%; in assay [2], 59%; in [3], 106%; in assay [4] it was 61%; in assay [8], 83%; in assay [10], 90%. Further, the residual activity in assay [11] amounted to 73%; in assay [12], 91%; in assay [13] it was 74%; in [14], 86%; in [15], 75%; in assay [16], 85%. For the same compound, the residual activity in assay [17] was determined as 82%; in assay [18] it was 83%; in assay [19] it was 94%.
Turning to `CC[n+]1c(/C=C/N(C)c2ccccc2)n(-c2ccccc2)c2ccc(-c3nc4ccccc4s3)cc21`, the residual activity in assay [1] turned out to be 59%; in assay [2] it was 68%; in [3] it was 111%; in assay [4], 129%; in [5], 111%; in [6], 91%. The residual activity is 146% in [7]; 85% in [8]; 101% in assay [20]; 89% in [9]; 108% in [10]; 90% in assay [11]. Besides, the residual activity in assay [12] amounted to 115%; in assay [13] it was 92%; in [14], 101%; in assay [15], 95%; in [16], 105%; in [17], 104%. Moreover, the values for the residual activity in [18] and in assay [19] were 97% and 100%, respectively.
